# What was measured:
# [1] = biological target: T1, Muscle, skeletal receptor tyrosine-protein kinase (Homo sapiens) (UniProt O15146); settings: at 1 µM;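 further: reported value is the mean percent inhibition of MuSK kinase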
# T1 sequence (whole entry): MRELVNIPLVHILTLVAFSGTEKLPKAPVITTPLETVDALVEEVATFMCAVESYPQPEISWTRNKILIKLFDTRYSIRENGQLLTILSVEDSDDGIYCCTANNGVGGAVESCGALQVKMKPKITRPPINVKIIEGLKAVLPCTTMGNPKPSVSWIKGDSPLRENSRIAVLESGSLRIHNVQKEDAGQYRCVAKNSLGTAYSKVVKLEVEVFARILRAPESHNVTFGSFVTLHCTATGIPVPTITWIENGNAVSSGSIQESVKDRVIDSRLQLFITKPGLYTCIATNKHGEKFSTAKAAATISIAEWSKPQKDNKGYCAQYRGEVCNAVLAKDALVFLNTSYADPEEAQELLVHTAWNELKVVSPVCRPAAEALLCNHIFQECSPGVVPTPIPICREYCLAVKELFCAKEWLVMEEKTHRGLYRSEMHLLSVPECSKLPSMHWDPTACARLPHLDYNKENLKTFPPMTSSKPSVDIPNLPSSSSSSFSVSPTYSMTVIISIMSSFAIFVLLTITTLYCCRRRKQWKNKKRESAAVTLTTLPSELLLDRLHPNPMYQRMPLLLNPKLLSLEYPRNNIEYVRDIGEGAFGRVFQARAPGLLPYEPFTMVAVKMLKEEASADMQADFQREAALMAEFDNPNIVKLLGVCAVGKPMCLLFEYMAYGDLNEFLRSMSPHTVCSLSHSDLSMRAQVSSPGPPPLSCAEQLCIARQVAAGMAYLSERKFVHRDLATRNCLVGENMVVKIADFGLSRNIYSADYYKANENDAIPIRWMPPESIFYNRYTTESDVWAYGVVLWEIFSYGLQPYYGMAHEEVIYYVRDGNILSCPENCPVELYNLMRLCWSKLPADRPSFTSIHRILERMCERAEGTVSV
# [2] = biological target: Platelet-derived growth factor receptor alpha (Homo sapiens) (UniProt P16234); settings: at 0.1 µM
# [3] = biological target: Platelet-derived growth factor receptor alpha (Homo sapiens) (UniProt P16234); settings: at 1 µM
# [4] = tested on: Platelet-derived growth factor receptor alpha (Homo sapiens), P16234 [D842V]; settings: at 0.1 µM
# [5] = tested on: Platelet-derived growth factor receptor alpha (Homo sapiens), P16234 [D842V]; settings: at 1 µM
# [6] = tested on: Platelet-derived growth factor receptor alpha (Homo sapiens), P16234 [T674I]; settings: at 0.1 µM
# [7] = tested on: Platelet-derived growth factor receptor alpha (Homo sapiens), P16234 [T674I]; settings: at 1 µM
# [8] = tested on: Platelet-derived growth factor receptor alpha (Homo sapiens), P16234 [V561D]; settings: at 0.1 µM
# [9] = tested on: Platelet-derived growth factor receptor alpha (Homo sapiens), P16234 [V561D]; settings: at 1 µM
# [10] = biological target: Platelet-derived growth factor receptor beta (Homo sapiens) (UniProt P09619); settings: at 0.1 µM;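 further: reported value is the mean percent inhibition of the kinase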
# Platelet-derived growth factor receptor beta (Homo sapiens), sequence (P09619 whole entry): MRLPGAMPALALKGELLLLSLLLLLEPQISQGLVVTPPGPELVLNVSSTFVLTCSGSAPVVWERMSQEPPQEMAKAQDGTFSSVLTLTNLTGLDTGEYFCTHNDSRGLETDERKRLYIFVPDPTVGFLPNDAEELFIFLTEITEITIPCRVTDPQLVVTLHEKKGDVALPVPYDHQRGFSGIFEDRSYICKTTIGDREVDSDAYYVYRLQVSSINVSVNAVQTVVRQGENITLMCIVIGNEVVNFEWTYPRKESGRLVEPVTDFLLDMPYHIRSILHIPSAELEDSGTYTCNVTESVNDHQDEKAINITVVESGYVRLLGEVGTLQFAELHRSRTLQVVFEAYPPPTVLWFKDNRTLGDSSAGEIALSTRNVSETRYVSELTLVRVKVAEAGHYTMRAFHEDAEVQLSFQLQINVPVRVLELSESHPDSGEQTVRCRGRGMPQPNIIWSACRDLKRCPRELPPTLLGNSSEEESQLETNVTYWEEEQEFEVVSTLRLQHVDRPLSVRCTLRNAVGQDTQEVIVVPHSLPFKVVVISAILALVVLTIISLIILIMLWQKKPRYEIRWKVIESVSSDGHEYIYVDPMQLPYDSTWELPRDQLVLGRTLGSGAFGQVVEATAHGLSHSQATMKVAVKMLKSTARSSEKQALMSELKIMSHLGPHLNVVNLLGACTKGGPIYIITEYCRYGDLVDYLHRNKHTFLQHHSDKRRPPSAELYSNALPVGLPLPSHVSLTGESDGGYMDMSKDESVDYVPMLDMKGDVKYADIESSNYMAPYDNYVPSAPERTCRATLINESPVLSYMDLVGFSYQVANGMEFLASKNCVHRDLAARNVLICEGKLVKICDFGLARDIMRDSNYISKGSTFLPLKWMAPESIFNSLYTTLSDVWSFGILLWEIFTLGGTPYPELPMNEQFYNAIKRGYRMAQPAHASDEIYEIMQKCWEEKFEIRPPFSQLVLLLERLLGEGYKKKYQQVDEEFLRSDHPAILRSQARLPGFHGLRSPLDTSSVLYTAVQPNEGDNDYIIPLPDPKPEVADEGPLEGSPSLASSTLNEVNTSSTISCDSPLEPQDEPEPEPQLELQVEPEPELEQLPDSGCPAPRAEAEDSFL
# Platelet-derived growth factor receptor alpha (Homo sapiens), P16234 [V561D], sequence (P16234 whole entry V561D): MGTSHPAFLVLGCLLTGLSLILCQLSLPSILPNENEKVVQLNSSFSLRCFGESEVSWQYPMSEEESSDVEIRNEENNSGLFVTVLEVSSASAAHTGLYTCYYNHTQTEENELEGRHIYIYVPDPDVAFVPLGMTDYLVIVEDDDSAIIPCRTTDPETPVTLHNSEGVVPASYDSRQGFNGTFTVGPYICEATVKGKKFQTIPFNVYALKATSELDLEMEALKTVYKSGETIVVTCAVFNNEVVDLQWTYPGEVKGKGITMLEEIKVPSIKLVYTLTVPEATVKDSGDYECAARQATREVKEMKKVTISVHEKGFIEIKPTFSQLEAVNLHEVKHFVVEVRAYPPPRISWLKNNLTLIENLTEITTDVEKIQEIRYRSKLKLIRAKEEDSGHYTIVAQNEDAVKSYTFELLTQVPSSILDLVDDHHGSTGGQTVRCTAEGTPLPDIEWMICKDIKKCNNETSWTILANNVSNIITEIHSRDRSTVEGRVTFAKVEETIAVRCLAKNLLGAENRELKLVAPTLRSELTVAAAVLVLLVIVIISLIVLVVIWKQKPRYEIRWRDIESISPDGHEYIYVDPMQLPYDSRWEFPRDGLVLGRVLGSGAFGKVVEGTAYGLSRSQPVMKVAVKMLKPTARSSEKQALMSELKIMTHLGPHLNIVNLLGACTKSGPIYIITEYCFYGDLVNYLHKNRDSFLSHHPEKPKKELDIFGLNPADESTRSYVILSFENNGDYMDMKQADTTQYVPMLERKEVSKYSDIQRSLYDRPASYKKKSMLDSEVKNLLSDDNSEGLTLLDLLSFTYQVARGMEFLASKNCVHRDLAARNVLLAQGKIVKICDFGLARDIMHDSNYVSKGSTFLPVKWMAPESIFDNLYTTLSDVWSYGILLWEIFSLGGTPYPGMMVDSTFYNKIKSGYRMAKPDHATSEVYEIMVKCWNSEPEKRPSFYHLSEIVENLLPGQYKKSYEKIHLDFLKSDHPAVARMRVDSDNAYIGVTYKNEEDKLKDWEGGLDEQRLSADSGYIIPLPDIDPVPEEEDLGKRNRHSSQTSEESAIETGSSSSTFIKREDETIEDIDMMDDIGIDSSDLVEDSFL
# Platelet-derived growth factor receptor alpha (Homo sapiens), sequence (P16234 whole entry): as the sequence (P16234 whole entry V561D) above, with D561V counted along it
# Platelet-derived growth factor receptor alpha (Homo sapiens), P16234 [D842V], sequence (P16234 whole entry D842V): as the sequence (P16234 whole entry V561D) above, with D561V, D842V counted along it
# Platelet-derived growth factor receptor alpha (Homo sapiens), P16234 [T674I], sequence (P16234 whole entry T674I): as the sequence (P16234 whole entry V561D) above, with D561V, T674I counted along it
SMILES,inhibition [1] [%],inhibition [2] [%],inhibition [3] [%],inhibition [4] [%],inhibition [5] [%],inhibition [6] [%],inhibition [7] [%],inhibition [8] [%],inhibition [9] [%],inhibition [10] [%]
N#Cc1cccc(Nc2nccc(-c3cnn4ncccc34)n2)c1,24.6,16.3,52.5,10.5,48.8,15.7,60.5,23.3,59.9,27.2
CN(C)c1cc2c(Nc3ccc4c(cnn4Cc4ccccc4)c3)ncnc2cn1,1.56,0,8.21,0.65,4.51,3.93,8.69,0.81,6.19,-1
CS(=O)(=O)Nc1cccc(-c2ccc3c(NC(=O)C4CC4)n[nH]c3c2)c1,3.16,3.7,13.2,4.33,8.89,0.91,-1.66,1.13,6.51,-2.19
c1ccc(Nc2ncc(-c3ccccc3)o2)cc1,4.33,9.48,30.3,3.2,7.2,6.18,36.6,20,45.7,10.8
CN(C)C(=O)O[C@H]1CN[C@H](C#Cc2cc3ncnc(Nc4ccc(OCc5cccc(F)c5)c(Cl)c4)c3s2)C1,3.36,6.77,11.1,3.09,1.15,5.6,4.48,4.17,7.24,2.18
Cc1ccc2c(c1)/C(=N/Nc1ccc(S(N)(=O)=O)cc1)C(=O)N2,16.2,12.2,37.7,2.85,13.1,11.5,70.2,21.8,52.3,8.12
Cc1ccc(C(=O)NC2CC2)cc1-c1ccc2[nH]ncc2c1,2.51,2.1,13.4,1.95,4.58,1.44,2.76,3.49,13.8,1.82
NC(=O)c1sc(-n2cnc3ccccc32)cc1OCc1ccccc1Br,7.28,6.48,15.4,4.15,6.85,2.52,5.25,5.2,9.55,4.3
NS(=O)(=O)c1cccc(Nc2cc(-c3ccc(F)cc3)n[nH]2)c1,13.7,12.7,36.1,3.21,16.6,9.3,43,29.1,50.8,12.7
O=C1Nc2ccccc2/C1=C/Nc1ccc2[nH]c(=O)[nH]c2c1,29.5,26.1,65.3,18,69.2,18.2,80.1,26.1,69.8,19.7
ON=C1CCc2cc(-c3nc(C4CCNCC4)[nH]c3-c3ccncc3)ccc21,1.9,2.97,10.5,2.44,6.66,1,0.52,1.54,6.14,4.22
CS(=O)(=O)CCNCc1nc(-c2ccc3ncnc(Nc4ccc(OCc5cccc(C(F)(F)F)c5)cc4)c3c2)cs1,5.88,5.06,13.7,-0.28,1.79,5.99,15.7,4.8,20.4,6.68
Cc1cc(O)cc(C)c1/C=C/c1cncc(C(=O)N(C)C)c1,8.5,11.8,13.3,3.51,3.16,8.15,1.18,1.47,5.39,5.76
NS(=O)(=O)c1ccc(NC=C2C(=O)Nc3ccc4ncsc4c32)cc1,73,69.8,91.4,75.9,95,29.3,90,68,94.9,73.2
N#Cc1c(NC(=O)c2ccccc2F)sc2c1CCCC2,1.48,1.47,5.27,1.43,3.35,1.66,4.03,2.72,3.24,1.07
CCn1c(-c2nonc2N)nc2ccc(F)cc21,3.46,9.43,8.14,3.01,3.62,8.13,10.2,5.36,2.86,5.06

# From ChEMBL document CHEMBL1961873, “Compounds: GSK PKIS; Assays: Nanosyn kinase panel” (2012)
